PPC-1+TRAIL kill: PPC-1 cancer cell killing with TRAIL present | PPC-1 cells + TRAIL, ATPLite viability luminescence | cell killing (% activity), % at 4 µM or 5 µM | hit rate 0.41% among 220,000 | AID 1443;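 active means cell killing above 50% in the first pass at 4 µM, then a duplicate retest at 5 µM averaging 50% or more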;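 further: plate controls were cells with TRAIL plus DMSO for no effect and medium-only wells lacking cells for full effect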
TWEAK Fn14 block: TWEAK-Fn14 signaling inhibition; TWEAK-stimulated Fn14 reporter cells, luciferase luminescence, 8 h; inhibition, % at 10 µM; hit rate 2% among 360,000; AID 1159606; in the data active means inhibition above about 50%
HSP90 refold inh: inhibitors of HSP90 luciferase refolding in rabbit reticulocyte lysate; luciferase refolding luminescence, 3 h; AID 1789; inhibition, % at 5.6 µM; hit rate 0.91% among 290,000;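 active means inhibition above the screen-wide mean plus 3 SD, computed separately per campaign, cut at about 16% in these data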;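 further: 0% = DMSO wells and 100% = 60 µM geldanamycin wells; inhibitors lower the luminescence because luciferase stays unfolded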
Platelet DG rel: modulates dense granule release in human platelets | hit rate 0.22% among 300,000 | inhibition, %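 (compounds screened at 7.5 µM in platelet-rich plasma)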 | human platelet-rich plasma, SFLLRN dense granule ATP release, luminescence;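 active means mean replicate score, as percent of positive control, at or above 50; inconclusive means mean below 50 but at least one replicate at or above 50; inactive means mean and every replicate below 50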
TROY signal inh: blocks TROY-dependent signaling in reporter cells. Q293 LMP1-TROYcd NF-kB luciferase reporter, 4 h. inhibition, % at 10 µM. hit rate 0.98% among 360,000;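 active means compounds whose plate-normalised and pattern-corrected inhibition of the luciferase reporter signal at the single screening dose is 50% or more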
TRAIL sens C8: sensitizes caspase-8 expressing cells to TRAIL; NB7+C8 cells + TRAIL, ATPlite viability luminescence; hit rate 1% among 360,000; AID 624354; inhibition (viability loss, TRAIL sensitization), % at 10 µM;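 active means compounds causing at least 50% loss of cell viability in the single-dose screen, relative to plate controls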
* hit, by the source's call; ? = inconclusive; . = no result shown. Shown are actives, neighbours in structure and some others; about 3.5% of the full set was active somewhere.

SMILES	PPC-1+TRAIL kill	TWEAK Fn14 block	HSP90 refold inh	Platelet DG rel	TROY signal inh	TRAIL sens C8
COc1cc(OC)c(NS(=O)(=O)c2cccc(C(=O)OCC(=O)NCC3CCCO3)c2)cc1Cl (stereo not given)	18	-1	-2	7	11	-17
C=CCOc1c(CCC)cc(CCC)cc1C(N)=O	4	25	-1	-3	1	-1
CC(C)N=C(NS(=O)(=O)c1ccccc1)C(Cl)(Cl)Cl	18	101*	-2	5	77*	-13
CN=C1S/C(=C\c2ccc(N3CCOCC3)cc2C)C(=O)N1C	3	-13	-4	1	-11	-8
COc1ccc(OCCC(=O)OCC(=O)Nc2ccc(Br)cc2)cc1	-5	-14	2	-6	16	2
N#Cc1ccc(-c2csc(NC(=O)/C=C/c3cccs3)n2)cc1	28	48	0	0	59*	37
O=C(Nc1nc(-c2ccc(S(=O)(=O)N3CCCC3)cc2)cs1)c1cccs1	10	55*	1	.	53*	30
CCN(CC)c1ccc(N=C2C(=O)Nc3ccccc32)cc1	.	52*	9	4	28	5
Cc1ccccc1-c1noc(-c2ccc(O)cc2)n1	12	9	-5	100*	-11	6
O=C(O)c1ccc(C2(c3ccc(C(=O)O)cc3)OC(=O)c3ccccc32)cc1	.	7	3	5	-11	0
O=C(/C=C/c1ccccc1)CC(O)(c1ccccc1)C(F)(F)C(F)F (stereo not given)	0	69*	2	-3	64*	20
Cc1nn(Cc2ccc(Cl)cc2Cl)c(C)c1NC(=O)CCl	10	20	2	1	-27	90*
CCOC(=O)c1sc(NC(=O)c2sccc2C)cc1C	35	33	0	62*	-34	34
COc1ccccc1N(Cc1cc(=O)[nH]c2ccccc12)C(=O)c1ccccc1	1	81*	1	0	82*	-27
O=C(O)c1ccc(-n2cccc2/C=C2/NC(=O)N(c3ccccc3)C2=O)cc1	-15	-18	7	2	68*	6
O=C(c1ccc(OC2CCN(Cc3ccccn3)CC2)cc1)N1CCC[C@H]1CO	.	0	16*	-6	-14	-5
CCCOc1ccc(CNC(=O)c2ccc3c(c2)N(CC)CCS3)cc1	.	5	4	96*	5	4
CCCCN1C=C(C(C)=O)C(=O)CC1	.	15	.	.	-3	-9
CC1CCC2(CC1)NC(=O)N(CC(=O)NC(=O)Nc1ccc3c(c1)OCCO3)C2=O (stereo not given)	9	50*	4	5	31	-14
CSc1nnc(NC(=O)c2nc(S(=O)(=O)Cc3ccccc3F)ncc2Cl)s1	.	97*	1	3	7	81*
COc1ccc(C)cc1NC(=O)Nc1ccc(C(=O)N2CCCC2)cc1	.	-19	5	15	-2	16
Cc1ccnc(SCC(=O)N2CCc3ccccc32)n1	.	-19	0	7	-52	-1
Cn1c(-c2cnn(-c3ccccc3)c2N)n[nH]c1=S	25	-20	-1	61*	-18	1
Cc1cc(C)c(C(=O)/C=C/C=C/c2ccccc2)c(=O)[nH]1	3	11	-5	2	-12	-19
Oc1ccccc1C=Nc1cccc2ccccc12	.	69*	11	-2	66*	11
SMILES	PPC-1+TRAIL kill	TWEAK Fn14 block	HSP90 refold inh	Platelet DG rel	TROY signal inh	TRAIL sens C8
CC1(C(=O)Nc2ccc3c(c2)OCO3)CCN1C(=O)CCc1ccc(Cl)cc1Cl (stereo not given)	.	-8	.	.	-29	-7
CCN(CC(=O)NCc1ccc(Cl)cc1)C(=O)CN1C(=O)NC(CC)(c2ccccc2)C1=O (stereo not given)	.	91*	-4	8	-10	1
CCOC(=O)c1ccc(NC(=S)NC(=O)c2cncc(Br)c2)cc1	.	3	1	-5	1	27
CCCC(=O)N(Cc1cc(=O)[nH]c2ccccc12)c1ccc(OC)cc1	.	12	2	4	-13	1
Cc1cc(C(=O)CSc2nnnn2C)c(C)n1-c1ccc2c(c1)OCCO2	15	22	0	-1	52*	-4
CC1(C(=O)Nc2ccc3c(c2)OCCO3)CN(S(C)(=O)=O)CC(=O)N1Cc1cccs1 (stereo not given)	.	.	.	.	.	-14
CCc1ccc([C@@H]2CC=C(C(=O)O)[C@H](c3ccccc3)N2S(=O)(=O)c2ccc(C)cc2)cc1	.	8	.	.	23	3
O=C(Nc1cccc2ccccc12)ON=C1CCCCC1	.	81*	.	.	76*	-2
CC[n+]1ccc(/C=C2\Sc3ccccc3N2CCCS(=O)(=O)[O-])c2ccccc21	14	6	1	-2	22	10
Cc1ccc(-c2nc3sc(C(N)=O)c(N)c3c3c2CCCC3)cc1	55*	-14	1	3	12	15
CC(=O)Nc1ccc(C(=O)Nc2ccc3c(c2)OCCO3)cc1	.	24	-1	-4	-21	18
Cn1c(=O)c2ccccc2n(Cc2ccccc2F)c1=O	10	0	7	-3	20	0
COC(=O)[C@@]1(Sc2ccc(C)cc2)CC(=O)N[C@@H]1c1ccc(C(F)(F)F)cc1	.	1	.	.	-2	-15
COCC(=O)N(Cc1cc2ccccc2[nH]c1=O)c1ccccc1OC	10	79*	0	5	.	10
Cc1ccc(S(=O)(=O)NCC(=O)NCC2CCCCC2)cc1C	.	33	-1	-3	12	-8
COc1ccc(-c2cc(C(=O)OCC(=O)N3CCOCC3)c3ccccc3n2)cc1	.	-48	.	.	-21	62*
c1ccc(/N=C2\N=C(Nc3ccccn3)c3ccccc32)nc1	.	19	.	6	-10	48*
COc1cc(OC)c(OC)cc1CNC(=O)c1cccc(S(=O)(=O)N2CCc3ccccc3C2)c1	.	81*	.	.	51*	26
Cc1cc(C)c2c(n1)SCC(=O)N2CC(=O)Nc1c(C)cccc1C	.	15	-8	-5	-22	5
O=c1[nH]c(=O)n(Cc2ccccc2)c2nc(-c3ccc(C(F)(F)F)cc3)n(CCO)c12	.	3	4	-17	2	-26
COc1ccc(OC)c(NC(=O)c2cc(-c3cc(Cl)ccc3O)n[nH]2)c1	7	55*	-1	0	51*	51*
O=C(NCCOc1ccc(Cl)cc1)C1CC(=O)N(c2ccc3c(c2)OCCO3)C1 (stereo not given)	.	-2	.	.	8	-14
O=C(NC(=S)Nc1ccc(N2CCCCC2)cc1)c1ccc2c(c1)OCCO2	20	55*	11	7	77*	27
CC(C)[C@H](NC(=O)c1ccc(C(C)(C)C)cc1)C(=O)N1CCN(Cc2ccc3c(c2)OCO3)CC1	.	17	.	.	24	-3
O=S(=O)(c1ccccc1)N1CCN(c2ncnc3sc(-c4ccccc4)cc23)CC1	14	81*	0	0	37	36
CCOc1ccccc1/C=C(/NC(=O)c1ccccc1)C(=O)N(CC)CC	-7	58*	3	14	50*	0
COc1ccc(NC(=S)N/N=C/c2cccn2Cc2ccc(F)cc2)cc1	-6	-15	-2	4	6	26
CCN(Cc1ccc2c(c1)OCO2)C(=O)CSc1nc(C)nc2sc(C)c(C)c12	.	13	.	.	57*	0
Cc1cccc(Nc2nc(Cl)ncc2F)c1C	.	2	3	5	-3	-11
C[C@@H]1COC(=O)CCC/C=C\C[C@@H](CC(=O)N(CCO)Cc2ccccc2)C(=O)N1	.	-5	.	.	0	-16
